G9a inh = inhibitors of human histone lysine methyltransferase G9a; Q96KQ7; G9a H3K9 monomethylation, AlphaScreen, 2 h; Potency, µM (top dose mostly 102 µM), without a hit: top-dose activity, negative = inhibition, most hits filed as inhibitors; actives 8.8% (n = 350,000); AID 504332; further: on the % scale 0 is the no-effect control and ±100 the full control effect; nearly all actives have a fitted effect of over 75% in size
Target sequence (Q96KQ7 913-1193 limits assumed): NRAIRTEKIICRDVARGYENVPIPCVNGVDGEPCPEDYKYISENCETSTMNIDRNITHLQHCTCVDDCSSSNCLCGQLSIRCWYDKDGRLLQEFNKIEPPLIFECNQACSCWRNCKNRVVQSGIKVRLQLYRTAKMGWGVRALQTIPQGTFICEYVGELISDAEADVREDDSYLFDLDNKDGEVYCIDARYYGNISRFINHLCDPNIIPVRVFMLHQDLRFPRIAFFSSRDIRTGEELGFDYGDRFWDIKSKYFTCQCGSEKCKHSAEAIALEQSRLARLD
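AlphaScreen read-out: biotin-H3K9 peptide (500 nM) methylation by 20 nM enzyme with 20 uM SAM, 2 h at room temperature after 15 min compound preincubation; anti-monomethyl H3K9 antibody plus donor/acceptor beads, 10 min dark.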
JMJD2A Tudor inh = JMJD2A Tudor domain (human) inhibition; Potency, µM (doses to about 114 µM), for the others: at the highest dose activity change, negative = inhibition, most hits filed as inhibitors; AlphaScreen JMJD2A-Tudor / H3K4me3 peptide binding; actives 4.4% (n = 390,000); further: on the % scale 0 is the no-effect control and ±100 the full control effect; nearly all actives have a fitted effect of over 50% in size
TDP1 block = TDP1 (human) enzyme inhibition; Q9NUW8; recombinant TDP1, AlphaScreen DNA substrate cleavage; Potency, µM (top dose mostly 130 µM), for inactives: at the top dose activity change, negative = inhibition, most hits filed as inhibitors; actives 0.28% (n = 350,000); further: on the % scale 0 is the no-effect control and ±100 the full control effect; nearly all actives have a fitted effect of over 40% in size
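Steps: enzyme plus compound, 15 min RT; add biotin/phosphotyrosine-FITC oligonucleotide (15 nM final), react 5 min; add donor/acceptor beads (10 ug/ml final), 10 min; read AlphaScreen. Tdp1 at 1 nM final.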
BAZ2B inh = blocks human BAZ2B; AlphaScreen BAZ2B-H3K14Ac peptide displacement; Potency, µM (highest dose often 114 µM), for inactives: top-dose activity change, negative = inhibition, actives largely listed as inhibitors; actives 4.4% (n = 360,000); further: on the % scale 0 is the no-effect control and ±100 the full control effect; nearly all actives have a fitted effect of over 60% in size
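Complex of BAZ2B and biotin-H3K14Ac (50 nM apiece) forms over 30 min at RT, then faces library compounds up to 110 uM for another 30 min; AlphaScreen beads added, 20 min dark incubation, luminescence read.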
Sfp inh = inhibitors of Bacillus subtilis Sfp phosphopantetheinyl transferase. Biochemical Sfp PPTase activity, qHTS. Potency, µM, without a hit: largest response in the series, negative = inhibition, usual class: inhibitors. actives 3.5% (n = 310,000);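 further: the enzyme is Sfp with the accession as filed and its product quenches rhodamine fluorescence; 0% = enzyme reaction without inhibitor and -100% = no enzyme wells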
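Reaction rates are the 30-min fluorescence difference (ex 525, em 598 nm) in wells containing 15 nM Sfp, 5 uM rhodamine-CoA and 12.5 uM BHQ-2-YbbR at pH 7.6 with 10 mM MgCl2.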
HP1b binding inh = HP1-beta chromodomain-methylated histone interaction inhibition; P83916; AlphaScreen HP1-beta / biotin-H3K9me3 peptide binding; actives 0.56% (n = 390,000); Potency, µM (doses to about 114 µM), for the others: at the top dose activity change, negative = inhibition, hits mostly inhibitors; AID 540317; further: nearly all actives have a fitted effect of over 70% in size
Target sequence (P83916 whole entry, looked up): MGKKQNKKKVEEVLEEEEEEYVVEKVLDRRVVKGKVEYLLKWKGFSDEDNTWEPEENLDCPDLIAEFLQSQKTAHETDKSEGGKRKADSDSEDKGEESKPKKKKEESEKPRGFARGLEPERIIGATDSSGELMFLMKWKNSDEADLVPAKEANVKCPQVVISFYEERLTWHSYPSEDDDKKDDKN
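AlphaScreen: HP1-beta (50 nM) preformed 30 min with biotin-H3(1-18)K9me3 peptide (50 nM) in PBS pH 7.4, 0.01% Tween-20. Compound added for 30 min at RT, then streptavidin donor/nickel chelate acceptor beads (10 ug/mL) for 30 min.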
Active calls of the source: *; u = inconclusive; x = no result shown; ! = not confirmed by another sample; [ ] = dose if it differs, or a comment. An excerpt weighted towards active compounds, which were near 12% of everything screened. The call rests on the fitted dose curve; in most records, active means well fitted curve in the direction sought with a large enough effect; inconclusive means small, poorly fitted or top-dose-only effect, or another doubt; inactive means no such curve, though single readings can be large; an effect the other way counts as inactive or inconclusive. Potency means the concentration at half of the fitted maximal effect.

SMILES	G9a inh	JMJD2A Tudor inh	TDP1 block	BAZ2B inh	Sfp inh	HP1b binding inh
O=C(CSc1nnc2sc3ccccc3n12)c1ccco1	10µM*	-18.8%	-2.6%	-1.5%	-6.2%	24.7%
COc1ccc2nc(NC(=O)C3CC(=O)N(c4ccc5c(c4)OCCO5)C3)sc2c1 (stereo unspecified)	39.8µM*	-32.4%	13.8%	-11.3%	x	-0.2%
Cc1nn(CCc2nn[nH]n2)c2nc(-c3ccccc3)cc(C(F)(F)F)c12	4.8%	-11.0%	2.5%	14.2%	10.0%	68.1%
CCN(CC)CCn1c(=S)[nH]c2cc(C(=O)NCc3ccc(C)cc3)ccc2c1=O	x	-18.8%	0.0%	-5.7%	-1.9%	28.8%
CCN(CCNCC(O)COc1ccccc1C(C)C)c1cccc(C)c1 (stereo unspecified)	10µM*	0.794µM*	x	28.2µM*	44.7µM*	u
CC1=NN(c2ccc(C(=O)OC(C)C)cc2)C(=O)/C1=C\C=C\c1ccco1	4.47µM*	17.8µM*	0.0%	3.98µM*	u	u
CN1CCN(c2nc(-c3ccccc3)nc(-c3ccccc3)c2C#N)CC1	-35.8%	-13.4%	6.9%	-10.4%	-23.3%	25.7%
O=C(CN(C(=O)c1ccccc1)C(=O)c1ccccc1)OCc1ccccc1	x	19.4%	x	x	x	92.8%
CC1CC(C)CN(CCCNC(=O)CCC(=O)N2CCOc3ccccc32)C1 (stereo unspecified)	11.6%	4.9%	x	1.8%	16.8%	29.8%
Cc1nc(SCC(=O)Nc2ccc3c(c2)OCCO3)nc(C)c1C	22.4µM*	-9.0%	5.0%	-11.0%	u	55.9%
Cn1c(=NC(=O)COc2ccccc2)sc2ccccc21	u	-8.7%	-1.2%	-31.0%	13.0%	32.8%
CC(=O)OC[C@@H]1O[C@H](C/C=N\O[C@@H]2O[C@H](COC(C)=O)[C@@H](OC(C)=O)[C@H](OC(C)=O)[C@H]2OC(C)=O)C=C[C@@H]1OC(C)=O	x	x	9.0%[21 µM]	x	-5.4%	x
Cc1cccc(Nc2nnc(SCC(=O)NC3CCCc4ccccc43)s2)c1C (stereo unspecified)	u	-26.3%	-5.5%	-28.7%	0.2%	6.7%
CN1C(=O)C2(c3ccccc31)N(c1ccccc1)C(=O)CS2(=O)=O (stereo unspecified)	-8.8%[59 µM]	-11.3%	0.0%	8.3%[57.1 µM]	x	29.6%
CN(Cc1ccccc1)C(=O)c1cccc(NC(=O)Cc2ccc(NC(=O)C3CCCN(C(=O)C4CCCC4)C3)cc2)c1 (stereo unspecified)	x	-10.9%	x	x	x	31.7%
CCN(c1ccccc1)S(=O)(=O)c1cccc(C(=O)NCC(c2ccc(F)cc2)N2CCOCC2)c1 (stereo unspecified)	x	-20.6%	x	x	x	34.5%
COC(=O)c1sc2nc(-c3ccco3)ccc2c1N	u	-6.2%	-12.8%	-3.9%	8.91µM*	43.2%
CCOCCCNc1nc(=S)[nH]c2cc(OC)c(OC)cc12	35.5µM*	u	2.0%	u	-3.0%	24.6%
Cc1ccc(OCC(=O)N2CCC(Cc3ccccc3)CC2)c([N+](=O)[O-])n1	10µM*	-24.7%	1.8%	-3.8%	x	25.8%
O=C(NCCCCCCNC(=O)c1cncc(O)c1)c1cncc(O)c1	70.8µM*	15.8µM*	0.6%	50.1µM*	-15.5%	16.1%
COc1ccc(C2c3[nH]c4ccccc4c3CCN2Cc2ccoc2)c(F)c1 (stereo unspecified)	44.7µM*	u	7.3%	u	5.3%	-11.9%
C/C=C\C1=CCCC1Nc1ncnc2ccc(-c3c(C)noc3C)cc12 (stereo unspecified)	x	u	9.7%	x	-1.6%	x
O=C(c1ccc(Cn2c(=S)[nH]c3cc4c(cc3c2=O)OCO4)cc1)N1CCN(c2ncccn2)CC1	35.7%	x	5.1%	0.7%	7.6%	x
CC1(C)Cc2c(c(N3CCOCC3)nc3sc(C(=O)Nc4ccc(Cl)cc4)c(N)c23)CO1	10µM*!	-32.9%	1.9%[0.0935 µM]	3.2%	31.6µM*	-17.8%
O=C(Cc1cccc2ccccc12)Nc1ccc(O)cc1C(=O)O	70.8µM*	-26.9%[57.1 µM]	8.9%	-10.4%	0.8%	0.5%

Screening data: PubChem BioAssay, National Center for Advancing Translational Sciences (NCATS)
